Nine molecules from PubChem BioAssay (NCI) can be followed below.

Molecules are shown by their SMILES. This is part of a sample that, as a whole, favours compounds with a hit. Of some 83,000 tested, about 20% had one in any assay.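 Activity criterion: percent growth below 10, measured after cells in 96-well plates were exposed to a single compound concentration for 48 hours.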 A number with no mark means an inactive call. Active and inactive are the calls of the source.

Holding throughout (test): NCI-60 one-dose screen, 48 h (100 = growth as untreated, 0 = no growth, -100 = all killed)
In one test the test system is HCT-15 colon. The settings on record: 10 µM unless noted.
For a further test, the system named is HT29 colon. Conditions: 10 µM unless noted.
The test system of another test is SNB-75 CNS. Conditions: 10 µM unless noted.
The next test concerns SNB-19 CNS. Conditions: 10 µM unless noted.
The subject of the next test is U251 CNS. Conditions: 10 µM unless noted.
In the next test the test system is PC-3 prostate. Conditions: 10 µM unless noted.
The next test has as its system SK-MEL-5 melanoma. The settings on record: 10 µM unless noted.
The subject of a further test is UACC-62 melanoma. Conditions: 10 µM unless noted.
The test system of another test is LOX IMVI melanoma. Conditions: 10 µM.
A further test has as its system SK-MEL-28 melanoma. Conditions: 10 µM unless noted.
A further test concerns SK-MEL-2 melanoma. Conditions: 10 µM unless noted.
The next test relates to EKVX NSCLC. The settings on record: 10 µM unless noted.
The next test relates to SN12C renal. Conditions: 10 µM unless noted.
In a further test the test system is UO-31 renal. Conditions: 10 µM unless noted.
Another test deals with TK-10 renal. Conditions: 10 µM unless noted.
Another test deals with ACHN renal. The settings on record: 10 µM unless noted.
The next test relates to CAKI-1 renal. The settings on record: 10 µM unless noted.
A further test deals with A498 renal. The settings on record: 10 µM unless noted.
Another test relates to MOLT-4 leukemia. The settings on record: 10 µM unless noted.
The next test has as its system CCRF-CEM leukemia. Conditions: 10 µM unless noted.

Take `Cc1ccc(NCN2C(=O)c3ccccc3C2=O)c(C)n1`: the growth in the test with HCT-15 colon is 115%; with HT29 colon it was 104%; in the test on SNB-75 CNS, 116%; with SNB-19 CNS, 113%; with U251 CNS it was 103%; with PC-3 prostate, 101%. For the same molecule, the growth is 100% in the test with SK-MEL-5 melanoma; 109% with UACC-62 melanoma; 104% with LOX IMVI melanoma; 116% in the test with SK-MEL-28 melanoma; 124% in the test on SK-MEL-2 melanoma; 106% with EKVX NSCLC. The growth in the test with SN12C renal is 111%; with UO-31 renal, 87.3%; in the test on TK-10 renal, 119%; with ACHN renal, 117%; in the test on CAKI-1 renal, 105%; in the test with A498 renal, 88.7%. Besides, the growth in the test on MOLT-4 leukemia is 104%.

As for `NC(=O)N1CCOCC1`, the growth was 106% in the test with HCT-15 colon; 92.4% with HT29 colon; 66% in the test with SNB-75 CNS; 101% in the test with SNB-19 CNS; 107% with U251 CNS; 87.1% in the test with PC-3 prostate. Further, the growth was 105% in the test with SK-MEL-5 melanoma; 104% with UACC-62 melanoma; 107% with LOX IMVI melanoma; 106% in the test on SK-MEL-28 melanoma; 105% with SK-MEL-2 melanoma; 108% in the test with EKVX NSCLC. The growth is 109% with SN12C renal; 79.8% in the test on UO-31 renal; 92.4% with TK-10 renal; 110% with ACHN renal; 115% in the test with CAKI-1 renal; 92.7% in the test on A498 renal. For the same molecule, the growth in the test on CCRF-CEM leukemia is 88.9%; in the test with MOLT-4 leukemia, 93.7%.

Regarding `C/C(Cc1ccccc1)=N\O`, the growth with HCT-15 colon was 96.9%; with HT29 colon it was 101%; in the test on SNB-75 CNS, 115%; in the test on SNB-19 CNS, 108%; in the test on U251 CNS it was 104%; with PC-3 prostate, 88.4%. Also, the growth was 99.4% in the test on SK-MEL-5 melanoma; 106% in the test on UACC-62 melanoma; 119% in the test on LOX IMVI melanoma; 111% in the test with SK-MEL-28 melanoma; 104% in the test with SK-MEL-2 melanoma; 116% in the test with EKVX NSCLC. In addition, the growth was 107% with SN12C renal; 102% in the test with UO-31 renal; 103% in the test with TK-10 renal; 106% with ACHN renal; 115% in the test on CAKI-1 renal; 103% in the test with A498 renal. Further, the growth was -29.9% (active) in the test on CCRF-CEM leukemia and 5.17% (active) in the test with MOLT-4 leukemia.

Regarding `CC(=O)/C(C)=N\OC(=O)Nc1ccccc1`, the growth in the test on HCT-15 colon is 103%; with HT29 colon, 99.4%; in the test on SNB-75 CNS, 82.7%; in the test on SNB-19 CNS, 98%; in the test with U251 CNS, 93%; in the test with PC-3 prostate it was 97.5%. The growth was 99.1% in the test on SK-MEL-5 melanoma; 107% with UACC-62 melanoma; 94.6% with LOX IMVI melanoma; 112% with SK-MEL-28 melanoma; 107% in the test with SK-MEL-2 melanoma; 95.6% in the test with EKVX NSCLC. For the same molecule, the growth in the test on SN12C renal is 107%; in the test with UO-31 renal, 80.8%; in the test on TK-10 renal, 97.5%; with ACHN renal, 101%; in the test with CAKI-1 renal, 97.8%; with A498 renal it was 101%. Further, the growth in the test with MOLT-4 leukemia is 90.4%.

Regarding `CCC(=O)Oc1c(C)cc(O)c2ccccc12`, the growth is 91.1% in the test with HCT-15 colon; 106% in the test on HT29 colon; 86.4% with SNB-75 CNS; 108% with SNB-19 CNS; 87.7% in the test with U251 CNS; 59% with PC-3 prostate. In addition, the growth in the test with SK-MEL-5 melanoma is 82%; with UACC-62 melanoma, 67.3%; in the test with LOX IMVI melanoma, 75%; in the test with SK-MEL-28 melanoma, 119%; in the test on SK-MEL-2 melanoma, 90.4%; with EKVX NSCLC, 97%. Besides, the growth in the test on SN12C renal was 93.3%; in the test with UO-31 renal, 51.8%; with TK-10 renal it was 132%; with ACHN renal it was 77.5%; in the test on CAKI-1 renal, 95.1%; in the test with A498 renal it was 101%. Besides, the growth with MOLT-4 leukemia was 64%.

With `O=C1Nc2ccccc2/C1=C\c1ccccc1O`, the growth is 93.3% with HCT-15 colon; 116% in the test on HT29 colon; 64.9% in the test with SNB-75 CNS; 101% with SNB-19 CNS; 93.5% in the test on U251 CNS; 96.8% with PC-3 prostate. Also, the growth in the test with SK-MEL-5 melanoma is 92.6%; with UACC-62 melanoma, 80.5%; in the test with LOX IMVI melanoma, 84.8%; in the test on SK-MEL-28 melanoma, 97%; with SK-MEL-2 melanoma it was 107%; with EKVX NSCLC, 56.4%. For the same molecule, the growth is 92.5% with SN12C renal; 51.3% in the test on UO-31 renal; 124% in the test with TK-10 renal; 85.4% in the test on ACHN renal; 88.6% in the test with CAKI-1 renal; 105% in the test on A498 renal. The growth in the test with MOLT-4 leukemia was 74.6%.

As for `COC(=O)C1=C(C)C(=O)CC1`, the growth is 121% in the test on HCT-15 colon; 98.3% in the test on HT29 colon; 94.4% with SNB-75 CNS; 104% in the test on SNB-19 CNS; 115% with U251 CNS; 96.2% in the test with PC-3 prostate. Besides, the growth was 110% with SK-MEL-5 melanoma; 100% in the test on UACC-62 melanoma; 118% in the test on LOX IMVI melanoma; 110% with SK-MEL-28 melanoma; 115% in the test with SK-MEL-2 melanoma; 131% in the test with EKVX NSCLC. For the same molecule, the growth in the test on SN12C renal was 98.3%; in the test with UO-31 renal, 89%; in the test on TK-10 renal it was 108%; with ACHN renal it was 99.7%; with CAKI-1 renal it was 116%; in the test with A498 renal, 109%. Besides, the growth is 99.6% in the test with CCRF-CEM leukemia and 101% in the test on MOLT-4 leukemia.

For the molecule `COc1cc(C(=O)O)c(O)c(C(C)(C)C)c1`, the growth in the test on HCT-15 colon is 108%; in the test with HT29 colon, 109%; in the test with SNB-75 CNS, 96.8%; in the test on SNB-19 CNS, 98.9%; with U251 CNS, 95.2%; in the test on PC-3 prostate, 97.6%. For the same molecule, the growth in the test with SK-MEL-5 melanoma was 96.5%; in the test on UACC-62 melanoma, 104%; with LOX IMVI melanoma, 98.8%; in the test with SK-MEL-28 melanoma, 109%; in the test with SK-MEL-2 melanoma, 106%; in the test on EKVX NSCLC, 102%. Further, the growth with SN12C renal is 103%; with UO-31 renal, 92.9%; with TK-10 renal, 105%; in the test with ACHN renal it was 109%; in the test with CAKI-1 renal, 102%; in the test with A498 renal, 96.3%. Also, the growth in the test on MOLT-4 leukemia was 98.1%.

Take `CC1(C)OC2C(CO)OC(n3ccc(=O)[nH]c3=O)C2O1` (stereo not given): the growth with HCT-15 colon is 102%; in the test on HT29 colon it was 94.3%; in the test with SNB-75 CNS, 106%; in the test with SNB-19 CNS, 100%; in the test with U251 CNS, 87.6%; in the test with PC-3 prostate, 90.2%. Further, the growth with SK-MEL-5 melanoma was 97.9%; in the test with UACC-62 melanoma, 93.9%; in the test on LOX IMVI melanoma it was 101%; with SK-MEL-28 melanoma it was 108%; in the test on SK-MEL-2 melanoma, 96.6%; in the test with EKVX NSCLC, 104%. Also, the growth was 90.1% in the test on SN12C renal; 88% with UO-31 renal; 87.2% with TK-10 renal; 104% in the test on ACHN renal; 101% in the test on CAKI-1 renal; 75.9% in the test on A498 renal. The growth was 101% with CCRF-CEM leukemia and 92.3% in the test on MOLT-4 leukemia.
